From PubChem BioAssay (NCI)
Compounds without any hit were thinned out: in the full panel of roughly 83,000, 20% have a hit.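 Percent growth is the endpoint: 0 to 100 indicates growth inhibition (40 means 60% inhibition), 0 means no net growth, and negative values indicate cell death.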 Unmarked numbers belong to inactive results. The source made the active and inactive calls. Rule for the calls: active = growth percent below 10; inactive = the rest.

Assays:
Experiment in all cases: NCI-60 one-dose screen, 48 h (100 = growth as untreated, 0 = no growth, -100 = all killed)
Settings in all cases: 10 µM unless noted
[1] = tested on: HCT-15 colon
[2] = tested on: HT29 colon
[3] = tested on: SNB-75 CNS
[4] = tested on: SNB-19 CNS
[5] = tested on: U251 CNS
[6] = tested on: PC-3 prostate
[7] = tested on: SK-MEL-5 melanoma
[8] = tested on: SK-MEL-28 melanoma
[9] = tested on: SK-MEL-2 melanoma
[10] = tested on: EKVX NSCLC
[11] = tested on: SN12C renal
[12] = tested on: UO-31 renal
[13] = tested on: TK-10 renal
[14] = tested on: ACHN renal
[15] = tested on: CAKI-1 renal
[16] = tested on: A498 renal
[17] = tested on: CCRF-CEM leukemia
[18] = tested on: MOLT-4 leukemia
[19] = tested on: UACC-62 melanoma
[20] = tested on: LOX IMVI melanoma

| Structure (SMILES) | growth [1] | growth [2] | growth [3] | growth [4] | growth [5] | growth [6] | growth [7] | growth [8] | growth [9] | growth [10] | growth [11] | growth [12] | growth [13] | growth [14] | growth [15] | growth [16] | growth [17] | growth [18] | growth [19] | growth [20] |
| --- | --- | --- | --- | --- | --- | --- | --- | --- | --- | --- | --- | --- | --- | --- | --- | --- | --- | --- | --- | --- |
| Cc1ccncc1C(=O)O | 104% | 101% | 86.6% | 92.9% | 97.2% | 90.1% | 106% | 95.4% | 121% | 97.5% | 94.6% | 88.7% | 123% | 97.2% | 95.9% | 89% | 140% | 122% | – | – |
| Oc1cccc2ccc(N/N=C/c3cc(CN4CCCCC4)c(O)c4ncccc34)nc12 | 20.6% | 14.7% | 27.4% | 19.9% | -1.42% (active) | 5.8% (active) | – | 23% | -4.78% (active) | 20% | 17.6% | -19% (active) | 32.5% | -28.9% (active) | 6.88% (active) | 38.9% | 10.7% | 7.17% (active) | 8.94% (active) | -58.4% (active) |
| Nc1c(C(=O)Nc2c(Cl)cccc2Cl)sc2nc3c(cc12)CCCC3 | 41.9% | 43.3% | 71.6% | 82.8% | 74.1% | 80% | 83.1% | – | 75.8% | 102% | 69.6% | 84.3% | 90.2% | 87.7% | 79.3% | 79.7% | 55.1% | 46.9% | – | – |
| CCOC(=O)C1OC1(c1ccccc1)c1ccccc1 (centres undefined) | 109% | 107% | 108% | 107% | 100% | 98.7% | – | 119% | 112% | 101% | 98.7% | 88.1% | 107% | 103% | 79.5% | 106% | 100% | 105% | 98% | 113% |
| CCCCC[C@H]1C/C=C2/C(=O)C=C[C@@H]2C/C=C\CCCC(=O)O[C@@H](CCCCC)C/C=C2/C(=O)C=C[C@@H]2C/C=C\CCCC(=O)O1 | -54.5% (active) | -77.9% (active) | -80.8% (active) | -83.4% (active) | -94.3% (active) | -71% (active) | -97.4% (active) | -81.9% (active) | -60% (active) | -68.3% (active) | -65.7% (active) | -97.1% (active) | -83.4% (active) | -93.4% (active) | – | -84.8% (active) | -3.81% (active) | -15.8% (active) | – | – |
| COc1cccc(-c2nn(-c3ccccc3)cc2-c2ccnc(NCCCNS(=O)(=O)c3ccc(Br)cc3)c2)c1 | 42.5% | 9.65% (active) | 75.2% | 60.2% | 40.2% | 26.4% | 39.9% | – | 50.9% | 66% | 57.1% | 21.6% | 55.7% | 48.3% | 51.1% | 41.4% | 32.1% | 23.5% | – | – |
| COc1cnc2c(c1)C(=O)c1c-2n(CCCNC2=NCCS2)c(=O)c2cc([N+](=O)[O-])ccc12 | -60.8% (active) | -42.4% (active) | 23.7% | 27.2% | -83.9% (active) | -48.1% (active) | -41% (active) | -35.9% (active) | 73.1% | 11.3% | 13.5% | -71% (active) | -89.2% (active) | -77.8% (active) | 13.3% | -36% (active) | -10.9% (active) | -11.3% (active) | – | – |
| O=P(O)(c1ccccc1)c1ccccc1I | 111% | 80% | 84% | 103% | 89.3% | 82.1% | 96.8% | 108% | 96% | 94.7% | 99.3% | – | 102% | 106% | 90.1% | 92.6% | 94.6% | 97.7% | – | – |
| CCNCCCn1c2c(c3ccc([N+](=O)[O-])cc3c1=O)C(=O)c1cc(OC)cnc1-2 | -12% (active) | -11% (active) | -23.8% (active) | 10.6% | -73.3% (active) | 1.89% (active) | -97.3% (active) | -31.5% (active) | -27.8% (active) | 8.7% (active) | 1.09% (active) | -85.1% (active) | -27.6% (active) | -61.1% (active) | -58.5% (active) | – | 3.93% (active) | -4.26% (active) | – | – |
| Clc1ccc2c(NCCNc3nc(-c4ccccc4)cc(-c4ccccc4)n3)ccnc2c1 | -74.2% (active) | -54.3% (active) | -72.2% (active) | -51.7% (active) | -90.6% (active) | -88.5% (active) | -93.4% (active) | -90.7% (active) | -10.9% (active) | 18.6% | -74.4% (active) | -94.3% (active) | -8.38% (active) | -97.2% (active) | – | 93% | -9.52% (active) | -32.2% (active) | – | – |
| CNC(=O)c1cc(Oc2ccc3nc(NC(=O)Nc4ccc(Cl)cc4)sc3c2)ccn1 | 84.8% | 68.8% | 50.6% | 59.3% | 37.3% | 66% | 73.3% | – | 81.1% | 53.8% | – | 62.5% | 62.3% | 64.9% | 94.7% | 117% | 83.2% | 85.4% | – | 51.6% |
| C[C@]12CC[C@@H]3c4ccc(O)cc4CC[C@H]3[C@@H]1C[C@H](O)[C@@H]2O | 97.3% | 109% | 82% | 102% | 100% | 92.4% | 94.1% | 96.5% | 104% | 67.4% | 94.9% | 78.2% | 100% | 93.7% | 90.5% | 92.6% | 103% | 109% | – | – |
| COc1cccc(-c2nn(-c3ccccc3)cc2-c2ccnc(NCCNS(=O)(=O)c3ccc(Cl)cc3)c2)c1 | 24.1% | 11.6% | 66.2% | 46% | 31.2% | 10.6% | -13.7% (active) | – | 13.4% | 32.1% | 33.9% | – | 41.5% | 26.6% | 32.2% | 45.9% | 15.3% | 1.18% (active) | – | 24.5% |
| Fc1ccc(Nc2ccc3c(OCCCN4CCOCC4)cccc3n2)cc1F | 34% | 6.29% (active) | 66.6% | 90.5% | 64.2% | 80.5% | – | 80.4% | 95.2% | 81.4% | 81.6% | 63.8% | 92.4% | 78.3% | 82.3% | 69.7% | 69.4% | 53% | 62.4% | 6.82% (active) |
| Cc1cc(N2CCOCC2)nc(N(CCCNc2ccnc3cc(Cl)ccc23)Cc2ccco2)n1 | 24% | -2.68% (active) | 51.6% | 20.4% | 25.4% | 34.7% | 11.3% | 49.5% | 11.9% | 49.4% | 40.4% | 32.2% | 47.9% | 46.9% | – | – | 30.6% | 9.42% (active) | – | – |
| COc1ccc(-c2cc(=O)oc3ccc(Cl)cc23)cc1F | 11.7% | -5.75% (active) | 46% | 23.5% | 4.46% (active) | 11% | – | 59.5% | 36.3% | 38.3% | 30.6% | 48.4% | 62.9% | 34.8% | 27% | 2.69% (active) | 11.8% | 7.8% (active) | 30.1% | 21.9% |
| CCN(CC)C(=O)CCCCCn1c2ccccc2c2c3c(c4c5ccccc5[nH]c4c21)C(=O)N(O)C3=O | 45.9% | -43.7% (active) | 74.4% | 47.2% | 10.5% | 30% | 25.9% | – | 61.4% | 64.1% | – | -50.7% (active) | 68.3% | -64.8% (active) | -59% (active) | 69.1% | 21.3% | -0.333% (active) | – | -59% (active) |
